The assay concerns the target T1, Methionyl-tRNA synthetase, putative (Leishmania donovani (strain BPK282A1)) (UniProt E9BF75).
T1 sequence (whole entry): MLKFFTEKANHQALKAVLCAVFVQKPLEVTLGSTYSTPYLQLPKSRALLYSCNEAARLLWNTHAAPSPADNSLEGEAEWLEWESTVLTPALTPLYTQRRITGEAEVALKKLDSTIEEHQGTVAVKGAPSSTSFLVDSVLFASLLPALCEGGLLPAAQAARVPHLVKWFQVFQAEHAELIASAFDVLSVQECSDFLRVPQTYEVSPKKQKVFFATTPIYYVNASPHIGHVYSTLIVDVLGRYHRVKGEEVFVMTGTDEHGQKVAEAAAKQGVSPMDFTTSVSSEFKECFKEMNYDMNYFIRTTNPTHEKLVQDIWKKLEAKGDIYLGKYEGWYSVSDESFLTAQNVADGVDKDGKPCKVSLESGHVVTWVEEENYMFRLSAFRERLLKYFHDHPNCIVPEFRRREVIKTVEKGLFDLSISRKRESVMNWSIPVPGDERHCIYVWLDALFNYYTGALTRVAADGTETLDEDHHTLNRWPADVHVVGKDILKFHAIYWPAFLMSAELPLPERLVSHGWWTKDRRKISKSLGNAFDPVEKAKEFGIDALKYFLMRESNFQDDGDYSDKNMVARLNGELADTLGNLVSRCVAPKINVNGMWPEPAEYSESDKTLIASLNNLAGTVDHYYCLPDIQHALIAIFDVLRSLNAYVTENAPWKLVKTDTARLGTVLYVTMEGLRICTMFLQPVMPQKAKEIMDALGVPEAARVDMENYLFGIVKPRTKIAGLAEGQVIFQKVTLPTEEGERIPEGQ
Put plainly: Leishmania donovani Methionine tRNA synthetase (LdMetRS):v7. Dose response assay. In kind it is functional. On the set-up: conc 80 nM, time 150 minutes.

For `CCNc1nc(-c2ccc(CC)cc2)cc(C(F)(F)F)n1`, the PXC50 (MAX_EFFECT 8.510638298) was less than 4 and the PXC50 (MAX_EFFECT 9.32642487) was less than 4.

With `CNC(=O)CN(C)c1nc(C)nc2sc3c(c12)CCC3`, the PXC50 by setting is: (MAX_EFFECT 5.291005291) less than 4; (MAX_EFFECT 6.4) less than 4.

On to `N#Cc1cccc(Nc2nccc(N3CCC(NS(=O)(=O)c4cccc(C#N)c4)CC3)n2)c1`, for which the PXC50 runs as follows: (MAX_EFFECT 35.34883721) less than 4; (MAX_EFFECT 46.85314685) less than 4.

For the compound `O=C(NCC1(O)CCC(F)(F)CC1)c1cc(=O)c2cc(O)ccc2o1`, the PXC50 is less than 4 (MAX_EFFECT 6.858054226) and less than 4 (MAX_EFFECT 7.869481766).

Turning to `Cc1ccc(N2CCC3(CN(Cc4ccncc4)CCC3(F)F)C2)nn1` (stereo not given), the PXC50 is, setting by setting: (MAX_EFFECT 9.977324263) less than 4; (MAX_EFFECT 11.58878505) less than 4.

`Cc1nc(N2CCCC(O)C2)c2c3c(sc2n1)CCCC3` (stereo not given): the PXC50 is, setting by setting: (MAX_EFFECT 9.649122807) less than 4; (MAX_EFFECT 16.66666667) less than 4.

For `Cc1sc2nc(CCN)nc(N(C)CCCC3CCCO3)c2c1C` (stereo not given), the PXC50 is, setting by setting: (MAX_EFFECT 15.90909091) less than 4; (MAX_EFFECT 18.36734694) less than 4.

`O=C(NCC1CCCCN1C(=O)c1cccc2ccccc12)c1ccccc1` (stereo not given): the PXC50 reads like this: (BOTTOM 0.770786067, HILLSLOPE 2.128077678, MAX_EFFECT 96.73659674, TOP 102.5562093) 4.68; (BOTTOM 1.426381969, HILLSLOPE 1.713383958, MAX_EFFECT 97.20930233, TOP 108.6916663) 4.55.

In the case of `CS(=O)(=O)N1CCN(c2ccc3ccc(C(=O)NCCN4CCS(=O)(=O)CC4)cn23)CC1`, the PXC50 runs as follows: (BOTTOM 1.003127248, HILLSLOPE 2.200420441, MAX_EFFECT 73.49177331, TOP 74.60069177) 4.88; (BOTTOM 1.050104582, HILLSLOPE 2.645513549, MAX_EFFECT 70.81339713, TOP 67.22785398) 4.94.

On to `CC(=O)N1CCN(C(=O)c2ccc3ccc(N4CCN(S(C)(=O)=O)CC4)n3c2)CC1`, for which the PXC50 is, setting by setting: (BOTTOM 3.542001412, HILLSLOPE 2.454286416, MAX_EFFECT 62.83018868, TOP 64.11209582) 4.91; (BOTTOM 3.854741042, HILLSLOPE 2.302398718, MAX_EFFECT 55.70776256, TOP 55.14895524) 4.97.

`N[C@H](COc1cccc(F)c1Oc1ccc(Cl)cc1)c1ccccc1`: the PXC50 (BOTTOM 4.511954534, HILLSLOPE 1.875524354, MAX_EFFECT 67.28778468, TOP 93.68195714) turned out to be 4.2 and the PXC50 (BOTTOM -3.133728258, HILLSLOPE 1.050142996, MAX_EFFECT 53.9445629, TOP 100.0) turned out to be 4.1.

As for `COCCNC(=O)c1ccc2ccc(N3CCN(CC4CC4)CC3)n2c1`, the PXC50 is 4.26 (BOTTOM 5.874206897, HILLSLOPE 1.640597442, MAX_EFFECT 51.96261682, TOP 70.05301325) and less than 4 (MAX_EFFECT 46.71201814).

Consider `O=c1cc(NCCCNCc2cc(C(F)(F)F)cs2)[nH]c2ccccc12`, for which the PXC50 is, setting by setting: (BOTTOM -2.424501326, HILLSLOPE 1.220462925, MAX_EFFECT 102.3310023, TOP 102.5192077) 5.71; (BOTTOM -3.989177117, HILLSLOPE 1.235768434, MAX_EFFECT 100.0, TOP 101.1477832) 5.75.

Turning to `CCc1nc(NCCCO)c2cc(CC)sc2n1`, the PXC50 is less than 4 (MAX_EFFECT 1.262626263) and less than 4 (MAX_EFFECT 8.163265306).

Consider `Cc1nc(O)cc(C2CCN(c3nc(C)nc4sccc34)CC2)n1`, for which the PXC50 reads like this: (MAX_EFFECT 2.659574468) less than 4; (MAX_EFFECT 5.699481865) less than 4.

Compound `Cc1nc(NCc2ccccn2)c2cc(C)sc2n1` came in with a PXC50 (MAX_EFFECT 3.015075377) of less than 4 and a PXC50 (MAX_EFFECT 6.633906634) of less than 4.

Take `CS(=O)(=O)N1CCN(c2cnc3ncc(C(=O)NC4CCCC4)cn23)CC1`: the PXC50 was less than 4 (MAX_EFFECT 3.624733475) and less than 4 (MAX_EFFECT 4.761904762).

For the compound `Cn1cc(CN2CCC(F)(F)C3(CCN(c4cccnc4)C3)C2)cn1` (stereo not given), the PXC50 is less than 4 (MAX_EFFECT 3.888888889) and less than 4 (MAX_EFFECT 8.450704225).

Turning to `CS(=O)(=O)N1CCN(c2ccc3ccc(C(=O)NC4CCCC4)nn23)CC1`, the PXC50 runs as follows: (MAX_EFFECT 4.387568556) less than 4; (MAX_EFFECT 8.612440191) less than 4.

Regarding `Cc1nc(NCC2COCCO2)c2c3c(sc2n1)CCC3` (stereo not given), the PXC50 by setting is: (MAX_EFFECT 5.303030303) less than 4; (MAX_EFFECT 6.632653061) less than 4.

With `O=C(NCC1(O)CCCCC1)c1cc(=O)c2ccc(F)c(O)c2o1`, the PXC50 was less than 4 (MAX_EFFECT 5.582137161) and less than 4 (MAX_EFFECT 7.485604607).

For `CCc1nc(NCc2ccccn2)c2cc(C)sc2n1`, the PXC50 is, setting by setting: (MAX_EFFECT 5.651105651) less than 4; (MAX_EFFECT 6.030150754) less than 4.

As for `CCc1nc(NCCOC)c2c3c(sc2n1)CCC3`, the PXC50 was less than 4 (MAX_EFFECT 5.793450882) and less than 4 (MAX_EFFECT 9.41475827).

For the compound `COc1ccc(-c2cc(C(F)(F)F)nc(N3CCCC3)n2)cc1`, the PXC50 reads like this: (MAX_EFFECT 5.85106383) less than 4; (MAX_EFFECT 7.772020725) less than 4.

Regarding `COc1ccc(NC[C@@H](N)CC(C)C)c(Oc2ccc(Cl)cc2)n1`, the PXC50 was less than 4 (MAX_EFFECT 6.560636183) and less than 4 (MAX_EFFECT 6.651376147).

In the case of `CNC(=O)CN(C)c1nc(-c2cccs2)nc2sc(C)c(C)c12`, the PXC50 reads like this: (MAX_EFFECT 6.801007557) less than 4; (MAX_EFFECT 6.870229008) less than 4.

As for `Cn1cc(CN2CCC(F)(F)C3(CCN(c4cccc(F)c4)C3)C2)cn1` (stereo not given), the PXC50 by setting is: (MAX_EFFECT 7.256235828) less than 4; (MAX_EFFECT 17.57009346) less than 4.

Consider `CCOc1ccc(CN(C)Cc2nc(N)c3c(C)c(C)sc3n2)cc1`, for which the PXC50 runs as follows: (MAX_EFFECT 7.466666667) less than 4; (MAX_EFFECT 8.994708995) less than 4.

The compound `FC1(F)CCN(Cc2ccccn2)CC12CCN(c1cnccn1)C2` (stereo not given) yielded a PXC50 (MAX_EFFECT 7.476635514) of less than 4 and a PXC50 (MAX_EFFECT 8.163265306) of less than 4.

Compound `Cc1sc2nc(CN3CCOCC3)nc(NCCO)c2c1C` gave a PXC50 (MAX_EFFECT 7.650273224) of less than 4 and a PXC50 (MAX_EFFECT 8.021390374) of less than 4.

The values are drawn from ChEMBL document CHEMBL3988442, “University of Dundee, Small-Polar-MMV Screening Library” (2021).
